In the supplement of paper PMC9262897, “Low-cost anti-mycobacterial drug discovery using engineered E. coli” (Nature Communications, 2022):
Structures can show the parent of a compound that is named as a salt. ± gives the standard deviation of the averaged measurements.

system: E. coli TESEC Mtb DapB; test: growth (OD600 after 10 h); higher = more growth (less inhibition); conditions: arabinose induction (level): High; compound 0.1 mM; raw OD600 reference: median of DMSO wells […], cell-free background 0.041
Procedure: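 TESEC E. coli strains in which the native enzyme is deleted and replaced by arabinose-inducible Mtb Asd, DapB, CysH or TrpD, each grown in its selective medium. Strains were screened against the Prestwick library at 0.1 mM and 1% DMSO in 384-well format at low and high arabinose induction. Growth is read as OD600 after 10 h in triplicate.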

Compound	growth
CC(C)NCC(O)c1ccc2ccccc2c1 (stereo not given) [Pronethalol hydrochloride]	0.194 ± 0.015
O=C(O)c1cc(=O)c2c(OCC(O)COc3cccc4oc(C(=O)O)cc(=O)c34)cccc2o1 [Cromolyn disodium salt]	0.189 ± 0.013
Clc1ccc2c(c1)C(N1CCNCC1)=Nc1ccccc1O2 [Amoxapine]	0.159 ± 0.03
CC(=O)O[C@H]1C[C@@]2(C)[C@@H](C[C@@H](O)[C@H]3[C@@]4(C)CC[C@@H](O)[C@@H](C)[C@@H]4CC[C@@]32C)/C1=C(\CCC=C(C)C)C(=O)O [Fusidic acid sodium salt]	0.0536 ± 0.0022
CCN(CC)CCNc1ccc(CO)c2sc3ccccc3c(=O)c12 [Hycanthone]	0.21 ± 0.027
Cc1onc(-c2ccccc2)c1C(=O)N[C@@H]1C(=O)N2[C@@H]1SC(C)(C)[C@@H]2C(=O)O [Oxacillin sodium]	0.192 ± 0.0086
Cc1c(N(C)C)c(=O)n(-c2ccccc2)n1C [Amidopyrine]	0.21 ± 0.017
COc1cc(N)c(Cl)cc1C(=O)NC1CCN(Cc2ccccc2)CC1 [Clebopride maleate]	0.2 ± 0.011
Nc1nc(=O)c2nc(CNc3ccc(C(=O)N[C@@H](CCC(=O)O)C(=O)O)cc3)cnc2[nH]1 [Folic acid]	0.211 ± 0.019
CC1(C)O[C@@H]2C[C@H]3[C@@H]4CCC5=CC(=O)CC[C@]5(C)[C@@]4(F)[C@@H](O)C[C@]3(C)[C@]2(C(=O)CCl)O1 [Halcinonide]	0.188 ± 0.003
Cc1cccc(C)c1NC(=O)C(C)N (stereo not given) [Tocainide hydrochloride]	0.232 ± 0.038
CN1CCC(=C2c3ccccc3C=Cc3ccccc32)CC1 [Cyproheptadine hydrochloride]	0.175 ± 0.015
C#C[C@]1(OC(C)=O)CC[C@H]2[C@@H]3CCC4=C[C@@H](OC(C)=O)CC[C@@H]4[C@H]3CC[C@@]21C [Ethynodiol diacetate]	0.161 ± 0.0063
O=C(O)Cc1sc(-c2ccccc2)nc1-c1ccc(Cl)cc1 [Fentiazac]	0.206 ± 0.012
CN(Cc1cnc2nc(N)nc(N)c2n1)c1ccc(C(=O)N[C@@H](CCC(=O)O)C(=O)O)cc1 (racemic) [Amethopterin (R,S)]	0.192 ± 0.033
COc1ccc(OC)c(C(O)CNC(=O)CN)c1 (stereo not given) [Midodrine hydrochloride]	0.188 ± 0.0075
CCOc1ccc2nc(S(N)(=O)=O)sc2c1 [Ethoxzolamide]	0.172 ± 0.0065
O=c1[nH]c(=O)n([C@H]2C[C@H](O)[C@@H](CO)O2)cc1F [Floxuridine]	0.129 ± 0.0019
CC(=O)Oc1ccccc1C(=O)Nc1ncc([N+](=O)[O-])s1 [Nitazoxanide]	0.0545 ± 0.0006
CC(C)(C(=O)c1cccnc1)c1cccnc1 [Metyrapone]	0.179 ± 0.015

same assay, conditions: arabinose induction (level): Low; compound 0.1 mM; raw OD600 reference: median of DMSO wells 0.227, cell-free background 0.041

Compound	growth
CC(C)NCC(O)c1ccc2ccccc2c1 (stereo not given) [Pronethalol hydrochloride]	0.225 ± 0.03
O=C(O)c1cc(=O)c2c(OCC(O)COc3cccc4oc(C(=O)O)cc(=O)c34)cccc2o1 [Cromolyn disodium salt]	0.228 ± 0.034
Clc1ccc2c(c1)C(N1CCNCC1)=Nc1ccccc1O2 [Amoxapine]	0.173 ± 0.041
CC(=O)O[C@H]1C[C@@]2(C)[C@@H](C[C@@H](O)[C@H]3[C@@]4(C)CC[C@@H](O)[C@@H](C)[C@@H]4CC[C@@]32C)/C1=C(\CCC=C(C)C)C(=O)O [Fusidic acid sodium salt]	0.052 ± 0.0007
CCN(CC)CCNc1ccc(CO)c2sc3ccccc3c(=O)c12 [Hycanthone]	0.163 ± 0.01
Cc1onc(-c2ccccc2)c1C(=O)N[C@@H]1C(=O)N2[C@@H]1SC(C)(C)[C@@H]2C(=O)O [Oxacillin sodium]	0.243 ± 0.046
Cc1c(N(C)C)c(=O)n(-c2ccccc2)n1C [Amidopyrine]	0.254 ± 0.056
COc1cc(N)c(Cl)cc1C(=O)NC1CCN(Cc2ccccc2)CC1 [Clebopride maleate]	0.223 ± 0.031
Nc1nc(=O)c2nc(CNc3ccc(C(=O)N[C@@H](CCC(=O)O)C(=O)O)cc3)cnc2[nH]1 [Folic acid]	0.239 ± 0.013
CC1(C)O[C@@H]2C[C@H]3[C@@H]4CCC5=CC(=O)CC[C@]5(C)[C@@]4(F)[C@@H](O)C[C@]3(C)[C@]2(C(=O)CCl)O1 [Halcinonide]	0.22 ± 0.0073
Cc1cccc(C)c1NC(=O)C(C)N (stereo not given) [Tocainide hydrochloride]	0.244 ± 0.06
CN1CCC(=C2c3ccccc3C=Cc3ccccc32)CC1 [Cyproheptadine hydrochloride]	0.192 ± 0.011
C#C[C@]1(OC(C)=O)CC[C@H]2[C@@H]3CCC4=C[C@@H](OC(C)=O)CC[C@@H]4[C@H]3CC[C@@]21C [Ethynodiol diacetate]	0.165 ± 0.011
O=C(O)Cc1sc(-c2ccccc2)nc1-c1ccc(Cl)cc1 [Fentiazac]	0.223 ± 0.029
CN(Cc1cnc2nc(N)nc(N)c2n1)c1ccc(C(=O)N[C@@H](CCC(=O)O)C(=O)O)cc1 (racemic) [Amethopterin (R,S)]	0.204 ± 0.022
COc1ccc(OC)c(C(O)CNC(=O)CN)c1 (stereo not given) [Midodrine hydrochloride]	0.25 ± 0.046
CCOc1ccc2nc(S(N)(=O)=O)sc2c1 [Ethoxzolamide]	0.187 ± 0.017
O=c1[nH]c(=O)n([C@H]2C[C@H](O)[C@@H](CO)O2)cc1F [Floxuridine]	0.165 ± 0.0032
CC(=O)Oc1ccccc1C(=O)Nc1ncc([N+](=O)[O-])s1 [Nitazoxanide]	0.0559 ± 0.0026
CC(C)(C(=O)c1cccnc1)c1cccnc1 [Metyrapone]	0.188 ± 0.01
